Results reported in PubChem BioAssay (EPA / NIEHS).
Several values for one entry are separate records, joined by “and”; a condition that tells them apart may be missing. Identical values can stand only once. A structure can be active in one record and inactive in another. Activity calls are given as the source filed them. Rule for the calls: active = hit-call score of the fitted dose curve at least 0.9, where 1 is the maximum; inactive = score below 0.9.

Experiments:
[1] = APR_HepG2_CellLoss_72hr: Apredica 72-hour HepG2 Assay for Cell Loss (AID 2282915); conditions: high-content imaging
Procedure, shortened: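 HepG2 cells exposed 72 h to compound at 0.39–200 uM (10 concentrations, duplicate) in 0.5% DMSO. Fixed with 3.7% formaldehyde and Hoechst 33342-stained. Imaged at 20x; nuclear count gives cell number, fitted bidirectionally versus DMSO.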

[2] = APR_HepG2_P-H2AX_72hr: Apredica 72-hour HepG2 Assay for H2AX Phosphorylation (AID 2282916); conditions: imaging, actives raise or lower the signal;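 note: phospho-histone H2A.x immunostain intensity per cell marking DNA damage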
Procedure, shortened: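 HepG2 cells treated 72 h at 0.39–200 uM, 0.5% DMSO final, duplicates. Formaldehyde-fixed, Triton-permeabilised, immunostained for phospho-H2A.x with Hoechst; fluorescence imaged at 20x, bidirectional fit versus DMSO.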

[3] = APR_HepG2_MitoMembPot_72hr: Apredica 72-hour HepG2 Assay for Mitochondrial Membrane Potential (AID 2282917); conditions: imaging, actives raise or lower the signal
Procedure, shortened: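 HepG2 cells dosed 72 hr with compound at 0.39–200 uM in duplicate, 0.5% v/v DMSO final. Mitochondria stained with 250 nM MitoTracker Red CMXRos for 30 min before formaldehyde fixation, imaged by high-content fluorescence; bidirectional fit versus DMSO.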

[4] = APR_HepG2_MitoticArrest_72hr: Apredica 72-hour HepG2 Assay for Mitotic Arrest (AID 2282918); conditions: high-content imaging, actives raise or lower the signal
Procedure, shortened: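 Mitotic arrest in HepG2 is scored from phospho-histone H3 staining after 72 hr dosing across 0.39–200 uM, with DMSO at 0.5% v/v. Nuclei are identified by Hoechst 33342 and fluorescence intensity is quantified per cell.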

[5] = APR_HepG2_MicrotubuleCSK_72hr: Apredica 72-hour HepG2 Assay for Microtubule CSK Stabilty (AID 2282919); conditions: HepG2 microtubule cytoskeleton, high-content imaging, actives raise or lower the signal
Procedure, shortened: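 HepG2 cells were exposed 72 hr to compound at 0.39–200 uM in duplicate (0.5% DMSO final), then fixed and permeabilized. Alpha-tubulin immunofluorescence was imaged by high-content microscopy, with bidirectional fitting against DMSO and taxol as positive control.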

[6] = APR_HepG2_P-H2AX_24hr: Apredica 24-hour HepG2 Assay for H2AX Phosphorylation (AID 2282920); conditions: high-content imaging, actives raise or lower the signal
Procedure, shortened: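 Signal comes from a FITC-labeled secondary detecting phospho-histone H2A.x in fixed HepG2 cells, quantified by automated imaging at 20x. Dosing ran 24 hr across 0.39–200 uM with 0.5% v/v DMSO.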

[7] = APR_HepG2_StressKinase_72hr: Apredica 72-hour HepG2 Assay for Stress Kinase (AID 2282921); conditions: HepG2 stress kinase (phospho-c-Jun) imaging, actives raise or lower the signal
Procedure, shortened: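 HepG2 cells treated 72 hr with 0.39–200 uM compound, 0.5% v/v DMSO, duplicate wells. After formaldehyde fixation and Triton permeabilization, stained with anti-phospho-c-Jun (1:500) and Cy3 secondary, imaged at 20x. Fitted in both directions against DMSO.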

[8] = APR_HepG2_StressKinase_24hr: Apredica 24-hour HepG2 Assay for Stress Kinase (AID 2282922); conditions: HepG2 stress kinase (phospho-c-Jun) imaging, actives raise or lower the signal
Procedure, shortened: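 HepG2 cells exposed 24 h to 0.39–200 uM compound in duplicate (0.5% v/v DMSO final). Cells fixed in 3.7% formaldehyde, permeabilized and immunostained for phospho-c-Jun; read by high-content fluorescence imaging, fitted bidirectionally against DMSO.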

[9] = APR_HepG2_p53Act_72hr: Apredica 72-hour HepG2 Assay for p53 Activation (AID 2282923); conditions: high-content imaging, actives raise or lower the signal;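 note: average cellular p53 protein immunofluorescence intensity in HepG2 cells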
Procedure, shortened: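 HepG2 cells exposed 72 h to 0.39–200 uM in 0.5% DMSO, duplicates. Fixed, permeabilized cells immunostained for p53 (Cy5) with Hoechst; imaged at 20x, fluorescence analyzed bidirectionally against DMSO.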

[10] = APR_HepG2_NuclearSize_72hr: Apredica 72-hour HepG2 Assay for Nuclear Size (AID 2282925); conditions: high-content imaging, actives raise or lower the signal
Procedure, shortened: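 HepG2 cells dosed 72 h at 0.39–200 uM (10 concentrations, duplicate) in 0.5% v/v DMSO final. Fixed, Hoechst 33342-stained nuclei imaged; nuclear diameter measured by automated image analysis. Bidirectional fit versus DMSO.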

[11] = ATG_CRE_CIS: Attagene CIS-FACTORIAL HepG2 Assay for human cAMP Responsive Element (CRE) binding protein 3 (AID 2282926); conditions: HepG2 CRE cis-reporter, Attagene multiplexed mRNA; actives raise or lower the signal
Procedure, shortened: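 We dosed HepG2 cells bearing multiple cis-promoter reporter units for 24 h and measured reporter mRNA by RT-PCR with capillary electrophoresis detection. Bidirectional concentration-response fitting used DMSO as negative control.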

[12] = target: CCAAT/enhancer-binding protein beta (Homo sapiens) (UniProt P17676); experiment: ATG_C_EBP_CIS: Attagene CIS-FACTORIAL HepG2 Assay for human CCAAT/Enhancer Binding Protein (C/EBP) beta (AID 2282927); conditions: HepG2 Attagene cis-factorial transcription factor reporter; actives raise or lower the signal
Procedure, shortened: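 HepG2 transiently transfected with multiplexed reporter units under cis-regulatory promoters reporting endogenous C/EBPb activity. After 24 h exposure, reporter mRNA assayed by RT-PCR, fluorescent labelling, HpaI digestion and capillary electrophoresis; bidirectional fitting versus DMSO.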

[13] = ATG_DR4_LXR_CIS: Attagene CIS-FACTORIAL HepG2 Assay for human Liver X Receptor (LXR), DR4 submotif (AID 2282929); conditions: HepG2 Attagene DR4 cis-reporter, mRNA transcription; actives raise or lower the signal
Procedure, shortened: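 The endpoint is DR4-element-driven reporter transcripts after 24 h chemical exposure of transfected HepG2 cells. These were measured via RT-PCR and capillary electrophoresis, and gain or loss of signal was fitted relative to DMSO controls.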

[14] = target: Aryl hydrocarbon receptor (Homo sapiens) (UniProt P35869); experiment: ATG_Ahr_CIS: Attagene CIS-FACTORIAL HepG2 Assay for human Aryl Hydrocarbon Receptor (Ahr) (AID 2282930); conditions: HepG2 AhR cis-factorial reporter transcription; actives raise or lower the signal
Procedure, shortened: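 HepG2 cells transiently transfected with cis-element-driven multiplexed reporter units; endogenous AhR activity read as reporter mRNA 24 h after dosing, via RT-PCR, 6-FAM labelling, HpaI digestion and capillary electrophoresis. Bidirectional fit relative to DMSO.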

[15] = ATG_AP_1_CIS: Attagene CIS-FACTORIAL HepG2 Assay for human Activator Protein 1 (AP-1) (AID 2282931); conditions: HepG2 Attagene cis-factorial AP-1 reporter mRNA; actives raise or lower the signal
Procedure, shortened: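 Readout is reporter transcript level from endogenous transcription factor activity, quantified by RT-PCR with fluorescent primer extension and capillary electrophoresis. Transiently transfected HepG2 cells, 24 h exposure. Curves fitted both directions versus DMSO.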

[16] = ATG_AP_2_CIS: Attagene CIS-FACTORIAL HepG2 Assay for human Activator Protein 2 (AP-2) (AID 2282932); conditions: HepG2 AP-2 cis-reporter, Attagene transcription factor profiling; actives raise or lower the signal
Procedure, shortened: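 HepG2 cells transiently transfected with cis-element reporter units and exposed for 24 h. Reporter mRNA measured by RT-PCR, FAM labelling, HpaI digestion and capillary electrophoresis. Changes in either direction fitted relative to DMSO.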

[17] = ATG_BRE_CIS: Attagene CIS-FACTORIAL HepG2 Assay for human Bone Morphogenetic Protein (BMP) Response Element (BRE) (AID 2282933); conditions: HepG2 BMP response element reporter, Attagene transcription factor profiling; actives raise or lower the signal
Procedure, shortened: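 Gain- or loss-of-signal was derived by bidirectional fitting against DMSO controls. The signal came from reporter mRNA, measured by RT-PCR and capillary electrophoresis, in HepG2 cells transiently carrying multiple reporter units and dosed for 24 h.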

[18] = ATG_CMV_CIS: Attagene CIS-FACTORIAL HepG2 Assay for human CMV (Internal Marker) (AID 2282928); conditions: HepG2 CMV promoter reporter, transcription factor profiling; actives raise or lower the signal;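 note: endpoint acts as a background internal control marker rather than a target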
Procedure, shortened: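 HepG2 cells transiently transfected with multiple cis-regulated reporter units; 24 h compound exposure. Reporter mRNA quantified by RT-PCR, 6-FAM primer-extension labeling, HpaI digestion and capillary electrophoresis; bidirectional fitting against DMSO baseline.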

[19] = target: Retinoic acid receptor alpha (Homo sapiens) (UniProt P10276); experiment: ATG_DR5_RAR_CIS: Attagene CIS-FACTORIAL HepG2 Assay for human Retinoic Acid Receptor Alpha (RARE), DR5 submotif (AID 2282934); conditions: HepG2 Attagene cis-factorial RARE DR5 reporter, mRNA; actives raise or lower the signal;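 for AC50: reporter responds to endogenous RAR alpha beta and gamma in HepG2 not RARA alone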
Procedure, shortened: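 HepG2 cells transiently transfected with multiplexed reporter units; DR5 cis-element drives reporter through endogenous transcription factors. After 24 h dosing, reporter mRNA quantified by RT-PCR, fluorescent labeling, HpaI digestion and capillary electrophoresis; bidirectional fitting versus DMSO.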

[20] = APR_HepG2_MitoMass_72hr: Apredica 72-hour HepG2 Assay for Mitochondrial Mass (AID 2282924); conditions: high-content imaging, actives raise or lower the signal;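 note: MitoTracker Red CMXRos stain intensity per cell imaged as mitochondrial mass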
Procedure, shortened: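 HepG2 cells dosed 72 hr at 0.39–200 uM (0.5% DMSO), in duplicate. MitoTracker Red CMXRos 250 nM loaded 30 min before formaldehyde fixation; high-content fluorescence imaging, bidirectional fit versus DMSO.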

Measured: AC50

Aryl hydrocarbon receptor (Homo sapiens), sequence (P35869 whole entry, looked up): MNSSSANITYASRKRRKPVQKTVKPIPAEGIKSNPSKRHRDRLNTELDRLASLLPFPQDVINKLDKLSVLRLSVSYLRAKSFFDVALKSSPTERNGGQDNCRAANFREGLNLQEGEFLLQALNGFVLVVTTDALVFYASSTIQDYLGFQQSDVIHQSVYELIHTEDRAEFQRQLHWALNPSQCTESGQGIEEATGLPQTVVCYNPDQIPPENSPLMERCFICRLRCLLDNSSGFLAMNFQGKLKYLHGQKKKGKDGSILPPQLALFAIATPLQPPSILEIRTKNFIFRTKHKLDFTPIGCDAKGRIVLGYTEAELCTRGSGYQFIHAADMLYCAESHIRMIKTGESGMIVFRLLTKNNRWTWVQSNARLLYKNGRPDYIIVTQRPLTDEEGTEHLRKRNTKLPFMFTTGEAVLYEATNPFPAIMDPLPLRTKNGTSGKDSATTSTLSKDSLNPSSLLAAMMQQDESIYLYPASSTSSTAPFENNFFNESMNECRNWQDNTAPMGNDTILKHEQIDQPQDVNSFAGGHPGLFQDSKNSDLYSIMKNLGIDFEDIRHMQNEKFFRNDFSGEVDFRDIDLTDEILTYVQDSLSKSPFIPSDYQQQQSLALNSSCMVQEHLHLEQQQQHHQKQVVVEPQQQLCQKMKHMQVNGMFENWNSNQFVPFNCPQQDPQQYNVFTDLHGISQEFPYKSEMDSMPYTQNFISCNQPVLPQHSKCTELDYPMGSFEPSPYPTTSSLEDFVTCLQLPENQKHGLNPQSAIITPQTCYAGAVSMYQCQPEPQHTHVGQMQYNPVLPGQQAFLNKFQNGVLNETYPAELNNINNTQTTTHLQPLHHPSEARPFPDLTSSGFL
CCAAT/enhancer-binding protein beta (Homo sapiens), sequence (P17676 whole entry, looked up): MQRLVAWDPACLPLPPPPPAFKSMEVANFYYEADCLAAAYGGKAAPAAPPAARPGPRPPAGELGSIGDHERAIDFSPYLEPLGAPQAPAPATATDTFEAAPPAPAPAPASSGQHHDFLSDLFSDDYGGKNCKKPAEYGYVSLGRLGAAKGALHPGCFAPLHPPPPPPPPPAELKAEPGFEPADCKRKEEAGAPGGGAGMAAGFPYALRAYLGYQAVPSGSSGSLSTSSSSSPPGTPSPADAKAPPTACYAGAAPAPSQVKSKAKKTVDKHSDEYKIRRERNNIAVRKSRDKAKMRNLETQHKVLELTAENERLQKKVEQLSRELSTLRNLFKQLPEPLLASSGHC
Retinoic acid receptor alpha (Homo sapiens), sequence (P10276 whole entry, looked up): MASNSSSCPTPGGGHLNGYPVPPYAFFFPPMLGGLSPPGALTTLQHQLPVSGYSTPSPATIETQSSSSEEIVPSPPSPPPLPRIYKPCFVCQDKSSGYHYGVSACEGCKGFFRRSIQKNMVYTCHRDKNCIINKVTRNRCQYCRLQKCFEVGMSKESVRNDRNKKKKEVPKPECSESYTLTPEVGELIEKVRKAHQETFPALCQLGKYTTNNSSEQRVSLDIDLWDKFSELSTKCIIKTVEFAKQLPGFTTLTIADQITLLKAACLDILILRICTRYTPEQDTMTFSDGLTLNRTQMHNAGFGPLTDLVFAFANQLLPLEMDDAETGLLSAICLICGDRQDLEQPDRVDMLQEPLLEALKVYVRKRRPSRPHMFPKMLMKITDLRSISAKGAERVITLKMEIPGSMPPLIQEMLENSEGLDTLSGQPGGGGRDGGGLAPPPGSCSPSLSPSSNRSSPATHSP

C=C(C)C(=O)OCCC(F)(F)C(F)(F)C(F)(F)C(F)(F)C(F)(F)C(F)(F)F
inactive: [1] | [2] | [3] | [4] | [5] | [6] | [7] | [8] | [9] | [10] | [11] | [12] | [13] | [14] | [15] | [16] | [17]
active: [14] 54.4 µM

O=C(OCCOCCOC(=O)c1ccccc1)c1ccccc1
active: [14] 71.3 µM
not listed: [10] | [20]
inactive: all other assays above

CN1CCC[C@H]1c1cccnc1
not listed: [9] | [19] | [20]
inactive: all other assays above

CCCCCCCC(=O)O
not listed: [10] | [19] | [20]
inactive: all other assays above

COCC(C)OCC(C)O (centres undefined)
not listed: [10] | [18] | [20]
inactive: all other assays above

Cc1ccc(S(=O)(=O)O)c(C)c1
inactive: [11] | [12] | [13] | [14] | [15] | [16] | [17]

CC[C@H](C)[C@@H](C(=O)O)n1sc2ccccc2c1=O
not listed: [10] | [18] | [20]
inactive: all other assays above

O=C1OC2(c3ccccc31)c1cc(Br)c(O)c(Br)c1Oc1c2cc(Br)c(O)c1Br
inactive: [11] | [12] | [13] | [14] | [15] | [16] | [17] | [19]

O=C(O)c1ccccc1C(c1ccc(O)cc1)c1ccc(O)cc1
inactive: [2] | [3] | [4] | [5] | [6] | [7] | [8] | [20] | [11] | [12] | [18] | [13] | [14] | [15] | [16] | [17] | [19]
active: [1] 80.2 µM | [14] 64.8 µM

CCOC(=O)CC(O)(CC(=O)OCC)C(=O)OCC
not listed: [18] | [20]
inactive: all other assays above

N#C[C@@H]1CC(F)(F)CN1C(=O)CNC1CC2CCC(C1)N2c1ncccn1 (some centres undefined)
not listed: [10] | [20]
inactive: all other assays above

CCC(=C(c1ccc(O)cc1)c1ccc(OCCN(C)C)cc1)c1ccccc1
active: [13] 9.72 µM and 2.37 µM | [17] 10.5 µM | [19] 11.1 µM
inactive: [1] | [2] | [3] | [4] | [5] | [6] | [7] | [8] | [11] | [12] | [13] | [14] | [15] | [16] | [17] | [19]

CC#C[C@]1(O)CC[C@H]2[C@@H]3CCC4=CC(=O)CCC4=C3[C@@H](c3ccc(N(C)C)cc3)C[C@@]21C
inactive: [1] | [2] | [3] | [4] | [5] | [6] | [7] | [8] | [9] | [11] | [12] | [18] | [14] | [15] | [16] | [19]
active: [11] 49.8 µM and 47.6 µM and 23.3 µM | [18] 56.9 µM | [13] 10.4 µM [middle of 4 runs] | [14] 6.86 µM and 5.91 µM | [15] 27.6 µM and 66.9 µM and 63.5 µM | [16] 25.7 µM | [17] 22.4 µM [middle of 4 runs] | [19] 7.96 µM

CCCCC(CC)COC(=O)CCCCC(=O)OCC(CC)CCCC (centres undefined)
active: [14] 87.3 µM
not listed: [10] | [18] | [20]
inactive: all other assays above
